In the supplement of paper PMC11732987, “Enantioselective OTUD7B fragment discovery through chemoproteomics screening and high-throughput optimisation” (Communications Chemistry, 2025):

Assays:
Assay in all cases: log2 ratio of Biotin-Ahx-Ub-VS probe labelling (fragment/DMSO); higher = less target engagement (more negative = stronger competition), active = hit call of the paper (q ≤ 0.05, log2 ratio ≤ -1)
Settings in all cases: compound concentration: 200 uM; treatment time: 3 h
ALG13 = target: T1, ALG13 (UniProt Q9NP73)
T1 sequence (whole entry): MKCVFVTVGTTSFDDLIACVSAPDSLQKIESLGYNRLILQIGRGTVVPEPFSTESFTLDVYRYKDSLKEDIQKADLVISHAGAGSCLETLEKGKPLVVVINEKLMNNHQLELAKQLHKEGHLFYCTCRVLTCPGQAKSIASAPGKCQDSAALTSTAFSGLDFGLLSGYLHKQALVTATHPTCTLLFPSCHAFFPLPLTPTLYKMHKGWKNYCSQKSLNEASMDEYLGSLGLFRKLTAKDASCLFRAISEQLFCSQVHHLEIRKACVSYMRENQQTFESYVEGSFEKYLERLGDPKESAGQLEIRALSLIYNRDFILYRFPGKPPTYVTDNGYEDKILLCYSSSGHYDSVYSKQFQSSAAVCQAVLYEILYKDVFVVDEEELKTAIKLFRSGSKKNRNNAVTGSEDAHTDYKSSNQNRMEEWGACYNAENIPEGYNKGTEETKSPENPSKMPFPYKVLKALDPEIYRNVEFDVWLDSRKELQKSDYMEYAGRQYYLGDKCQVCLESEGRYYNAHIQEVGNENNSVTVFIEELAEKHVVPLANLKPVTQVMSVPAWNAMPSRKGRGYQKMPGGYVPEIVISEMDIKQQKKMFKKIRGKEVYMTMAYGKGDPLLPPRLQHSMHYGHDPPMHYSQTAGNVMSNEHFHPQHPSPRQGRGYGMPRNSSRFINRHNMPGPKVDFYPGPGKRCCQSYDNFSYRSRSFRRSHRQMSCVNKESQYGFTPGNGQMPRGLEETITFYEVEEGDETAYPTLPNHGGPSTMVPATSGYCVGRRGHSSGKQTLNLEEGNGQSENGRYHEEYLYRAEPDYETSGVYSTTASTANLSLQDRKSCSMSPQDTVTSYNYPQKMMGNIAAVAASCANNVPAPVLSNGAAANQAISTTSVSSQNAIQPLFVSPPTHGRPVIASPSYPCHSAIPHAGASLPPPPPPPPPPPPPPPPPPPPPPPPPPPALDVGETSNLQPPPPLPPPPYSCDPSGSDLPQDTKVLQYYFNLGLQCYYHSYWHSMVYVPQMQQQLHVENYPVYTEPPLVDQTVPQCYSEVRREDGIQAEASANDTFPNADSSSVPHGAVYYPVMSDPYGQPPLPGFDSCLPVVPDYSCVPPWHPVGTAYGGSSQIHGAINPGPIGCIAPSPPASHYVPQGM
How it was run: (§1)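 Labelling with Biotin-Ahx-Ub-VS (0.5 µM final, 1 h) followed a 3 h triplicate treatment of HEK293T lysate (495 µg per sample, Tris/CHAPS/IGEPAL buffer with protease inhibitors) with fragment at 200 µM or vehicle. Labelled DUBs were NeutrAvidin-enriched, digested with LysC and trypsin, and run by diaPASEF LC-MS/MS. The values, average log2 fragment/vehicle ratios by unpaired t-test, come from global-median-normalised Spectronaut label-free quantities. Proteins with ≥2 unique peptides were used.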

ATXN3 = ATXN3 (UniProt P54252)
How it was run: as §1

BAP1 = target: T2, BAP1 (UniProt Q92560)
T2 sequence (whole entry): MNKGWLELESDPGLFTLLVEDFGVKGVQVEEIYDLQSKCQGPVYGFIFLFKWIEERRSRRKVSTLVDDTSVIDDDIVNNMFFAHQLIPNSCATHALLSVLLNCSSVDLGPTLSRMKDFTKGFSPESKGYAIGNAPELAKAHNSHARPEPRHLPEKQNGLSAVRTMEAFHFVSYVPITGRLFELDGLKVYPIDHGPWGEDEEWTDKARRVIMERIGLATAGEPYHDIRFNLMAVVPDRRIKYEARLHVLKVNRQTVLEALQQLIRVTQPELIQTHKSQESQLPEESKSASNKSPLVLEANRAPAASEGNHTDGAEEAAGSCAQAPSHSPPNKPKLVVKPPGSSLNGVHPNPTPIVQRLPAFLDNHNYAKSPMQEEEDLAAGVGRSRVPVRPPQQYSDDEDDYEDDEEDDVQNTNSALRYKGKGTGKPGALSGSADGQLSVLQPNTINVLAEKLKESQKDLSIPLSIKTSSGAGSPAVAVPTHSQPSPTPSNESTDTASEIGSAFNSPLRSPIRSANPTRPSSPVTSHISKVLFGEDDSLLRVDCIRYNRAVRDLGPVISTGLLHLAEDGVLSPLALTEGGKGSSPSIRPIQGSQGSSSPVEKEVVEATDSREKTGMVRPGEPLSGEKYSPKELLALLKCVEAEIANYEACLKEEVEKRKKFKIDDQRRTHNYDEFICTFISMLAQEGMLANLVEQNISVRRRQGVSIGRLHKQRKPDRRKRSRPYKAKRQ
How it was run: as §1

EIF3F = EIF3F (UniProt O00303)
How it was run: as §1

EIF3H = EIF3H (UniProt O15372)
How it was run: as §1

FAM105A = target: T3, FAM105A (UniProt Q9NUU6)
T3 sequence (whole entry): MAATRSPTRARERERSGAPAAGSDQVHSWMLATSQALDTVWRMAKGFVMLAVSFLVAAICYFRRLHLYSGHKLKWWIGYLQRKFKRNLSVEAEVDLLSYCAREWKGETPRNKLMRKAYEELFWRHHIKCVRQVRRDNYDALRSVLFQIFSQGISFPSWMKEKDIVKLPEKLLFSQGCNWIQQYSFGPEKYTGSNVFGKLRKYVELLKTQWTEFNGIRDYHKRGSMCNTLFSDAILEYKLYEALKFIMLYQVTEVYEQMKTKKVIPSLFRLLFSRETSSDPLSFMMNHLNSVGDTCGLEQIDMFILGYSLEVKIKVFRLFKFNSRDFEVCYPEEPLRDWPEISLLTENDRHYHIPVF
How it was run: as §1

OTUB1 = OTUB1 (UniProt Q96FW1)
How it was run: as §1

OTUD4 = target: T4, OTUD4 (UniProt Q01804)
T4 sequence (whole entry): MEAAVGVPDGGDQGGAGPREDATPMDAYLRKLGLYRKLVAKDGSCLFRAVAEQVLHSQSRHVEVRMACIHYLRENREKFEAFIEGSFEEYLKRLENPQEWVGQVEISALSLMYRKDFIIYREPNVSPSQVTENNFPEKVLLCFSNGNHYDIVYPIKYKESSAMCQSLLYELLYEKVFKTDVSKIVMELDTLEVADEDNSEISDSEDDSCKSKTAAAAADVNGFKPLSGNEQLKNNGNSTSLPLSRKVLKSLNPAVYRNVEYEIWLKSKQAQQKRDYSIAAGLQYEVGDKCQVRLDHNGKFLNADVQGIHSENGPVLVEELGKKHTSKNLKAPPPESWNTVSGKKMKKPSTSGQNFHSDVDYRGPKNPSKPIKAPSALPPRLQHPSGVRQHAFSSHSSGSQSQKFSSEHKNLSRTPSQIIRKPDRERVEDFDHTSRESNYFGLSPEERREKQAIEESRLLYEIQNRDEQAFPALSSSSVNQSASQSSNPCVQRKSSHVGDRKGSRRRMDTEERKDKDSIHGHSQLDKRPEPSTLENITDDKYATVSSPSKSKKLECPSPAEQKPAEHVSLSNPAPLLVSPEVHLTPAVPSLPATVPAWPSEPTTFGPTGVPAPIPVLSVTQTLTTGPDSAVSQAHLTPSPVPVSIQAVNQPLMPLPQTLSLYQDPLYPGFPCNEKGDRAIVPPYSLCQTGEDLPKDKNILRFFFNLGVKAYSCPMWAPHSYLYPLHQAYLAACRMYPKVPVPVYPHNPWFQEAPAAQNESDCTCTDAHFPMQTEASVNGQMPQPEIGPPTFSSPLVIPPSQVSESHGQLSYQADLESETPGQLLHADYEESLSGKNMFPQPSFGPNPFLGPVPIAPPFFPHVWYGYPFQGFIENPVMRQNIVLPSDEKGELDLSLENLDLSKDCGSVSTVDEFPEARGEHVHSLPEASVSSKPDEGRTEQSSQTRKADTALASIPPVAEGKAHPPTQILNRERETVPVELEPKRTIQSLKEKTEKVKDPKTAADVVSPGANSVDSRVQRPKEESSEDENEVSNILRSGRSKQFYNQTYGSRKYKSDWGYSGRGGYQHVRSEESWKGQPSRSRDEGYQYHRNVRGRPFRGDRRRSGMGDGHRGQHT
How it was run: as §1

OTUD5 = target: T5, OTUD5 (UniProt Q96G74)
T5 sequence (whole entry): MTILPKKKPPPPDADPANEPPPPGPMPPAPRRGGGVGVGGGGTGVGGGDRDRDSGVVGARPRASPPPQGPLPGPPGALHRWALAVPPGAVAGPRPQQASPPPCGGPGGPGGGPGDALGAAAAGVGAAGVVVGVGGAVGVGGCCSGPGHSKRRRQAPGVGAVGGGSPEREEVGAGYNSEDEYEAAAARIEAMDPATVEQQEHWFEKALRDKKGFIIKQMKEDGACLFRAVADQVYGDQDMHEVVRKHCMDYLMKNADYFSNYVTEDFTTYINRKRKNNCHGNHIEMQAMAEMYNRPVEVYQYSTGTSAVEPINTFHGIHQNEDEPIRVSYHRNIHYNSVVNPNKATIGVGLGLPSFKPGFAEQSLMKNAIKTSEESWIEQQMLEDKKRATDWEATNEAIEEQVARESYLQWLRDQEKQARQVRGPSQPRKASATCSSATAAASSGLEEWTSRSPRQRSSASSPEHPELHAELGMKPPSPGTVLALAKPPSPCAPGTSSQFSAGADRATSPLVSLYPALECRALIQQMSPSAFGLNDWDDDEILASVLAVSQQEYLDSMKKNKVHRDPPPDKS
How it was run: as §1

Measured: log2 ratio of Biotin-Ahx-Ub-VS probe labelling

Sequence of EIF3H (O15372 whole entry): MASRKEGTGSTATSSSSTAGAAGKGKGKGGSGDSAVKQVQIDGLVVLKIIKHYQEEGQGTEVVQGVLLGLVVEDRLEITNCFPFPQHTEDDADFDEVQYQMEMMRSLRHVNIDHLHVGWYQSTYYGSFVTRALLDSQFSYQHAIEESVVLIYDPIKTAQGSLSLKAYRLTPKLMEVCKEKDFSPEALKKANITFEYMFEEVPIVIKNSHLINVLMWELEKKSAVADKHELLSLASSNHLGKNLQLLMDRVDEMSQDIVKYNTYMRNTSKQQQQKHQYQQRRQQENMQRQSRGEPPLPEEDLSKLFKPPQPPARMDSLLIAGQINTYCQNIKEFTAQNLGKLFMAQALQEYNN
Sequence of OTUB1 (Q96FW1 whole entry): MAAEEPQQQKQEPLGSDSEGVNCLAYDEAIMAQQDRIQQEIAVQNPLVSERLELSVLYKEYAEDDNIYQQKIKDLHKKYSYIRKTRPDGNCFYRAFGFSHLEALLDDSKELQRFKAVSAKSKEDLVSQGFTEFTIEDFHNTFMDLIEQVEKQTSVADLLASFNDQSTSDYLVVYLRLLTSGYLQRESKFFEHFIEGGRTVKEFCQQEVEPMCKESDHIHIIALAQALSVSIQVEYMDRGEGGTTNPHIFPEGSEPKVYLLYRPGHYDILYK
Sequence of EIF3F (O00303 whole entry): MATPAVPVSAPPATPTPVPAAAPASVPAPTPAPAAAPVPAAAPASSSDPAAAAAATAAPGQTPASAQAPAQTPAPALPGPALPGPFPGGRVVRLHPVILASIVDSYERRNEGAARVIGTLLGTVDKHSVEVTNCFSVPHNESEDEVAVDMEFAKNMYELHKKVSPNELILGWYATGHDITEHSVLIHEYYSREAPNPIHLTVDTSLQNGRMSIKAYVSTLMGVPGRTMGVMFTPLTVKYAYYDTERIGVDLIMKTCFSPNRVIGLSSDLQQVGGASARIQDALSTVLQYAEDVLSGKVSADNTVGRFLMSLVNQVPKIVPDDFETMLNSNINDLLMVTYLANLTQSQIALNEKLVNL
Sequence of ATXN3 (P54252 whole entry): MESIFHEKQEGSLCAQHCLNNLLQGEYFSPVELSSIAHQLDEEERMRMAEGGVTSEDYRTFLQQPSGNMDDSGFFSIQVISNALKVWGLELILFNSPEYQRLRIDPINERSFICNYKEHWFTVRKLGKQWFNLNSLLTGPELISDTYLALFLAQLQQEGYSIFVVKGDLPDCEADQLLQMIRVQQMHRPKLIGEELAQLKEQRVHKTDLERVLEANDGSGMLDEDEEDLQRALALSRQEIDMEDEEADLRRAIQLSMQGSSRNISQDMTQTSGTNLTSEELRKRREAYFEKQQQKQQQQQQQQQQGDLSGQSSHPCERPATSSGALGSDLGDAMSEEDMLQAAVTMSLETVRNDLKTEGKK

CN(C)S(=O)(=O)c1ccccc1CNC(=O)CCl
inactive: ALG13 0.242 | ATXN3 -0.137 | EIF3F -0.0947 | EIF3H 0.29 | FAM105A -0.0283 | OTUB1 -0.0251 | OTUD4 -0.249 | OTUD5 -0.29
active: BAP1 -1.09
